From PubChem
DAX1 inh-1: inhibitors of human orphan nuclear receptor DAX1 (NR0B1). inhibition, % at 6.75 µM. hit rate 0.99% among 340,000. P51843. HEK293 Gal4-DAX1 luciferase reporter, luminescence;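 active = inhibition above the mean over all tested compounds plus 3 SD, cut at about 4.2% in these data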;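 note: 0% = DAX1-transfected cells with DMSO and 100% = empty-vector control cells with DMSO; inhibition shows as a rise in luminescence from relieved DAX1 repression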
ssDAF-12 act: S. stercoralis DAF-12 activation, primary screen; HEK293 ssDAF-12/GRIP1 lit1-tk-luc reporter, luminescence; % of 3 µM dafachronic acid response; AID 652126; activation, % at 6.8 µM; hit rate 1% among 370,000;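 active = activation above the mean over all tested compounds plus 3 SD, cut at about 0.9% in these data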;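 note: 0% = DMSO-only wells and 100% = 3 µM delta7-dafachronic acid wells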
hcDAF12 agonist: H. contortus DAF-12 activation, primary screen; HEK293 hcDAF-12 lit1-tk-luc reporter, luminescence; 0% DMSO, 100% Δ7-dafachronic acid; activation, % at 6.8 µM; hit rate 1.4% among 370,000; AID 652067;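 active = activation above the mean of all tested compounds plus 3 SD, cut at about 5.5% in these data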;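 note: 100% = response to 3 µM Δ7-dafachronic acid high control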
DAX1 inh-2: blocks DAX1 repression of SF-1 activated StAR promoter | HEK293T StAR-luciferase reporter, SF-1/DAX-1 repression relief | inhibition, % at 6.8 µM | hit rate 1.1% among 370,000;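 active = inhibition above the mean over all tested compounds plus 3 SD, cut at about 3.6% in these data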;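 note: 0% = DAX-1 cells with DMSO and 100% = cells lacking DAX-1 with DMSO; higher inhibition means more luminescence from relief of DAX-1 repression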
hgDAF12 agonist: hgDAF-12 agonism, primary luciferase screen; HEK293 GAL4-hgDAF12 UAS-luciferase reporter, agonist luminescence; normalized to butyrate control; activation, % at 6.8 µM; hit rate 1.8% among 370,000; AID 687014;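 active = activation above a cutoff set at the mean of all screened compounds plus 3 SD, cut at about 10% in these data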;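 note: 0% = DMSO wells and 100% = sodium butyrate wells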
hgDAF12 conf: hgDAF-12 agonism, confirmation assay; shares compounds with hgDAF12 agonist; HEK293 GAL4-hgDAF12 luciferase reporter, agonist mode; percent of butyrate response; activation, % at 6.8 µM; hit rate 80% among 3,300;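 active = mean activation over triplicate wells above the hit cutoff derived from the earlier primary screen, cut at about 11% in these data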;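 note: 0% = DMSO low control and 100% = 2 mM sodium butyrate high control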
LXR ag 2: counter-screen for DAF-12 agonists: agonists of human LXR-beta; activation, % at 6.8 µM; shares compounds with hgDAF12 agonist; 3,300 tested, under 10 active; AID 743051; HEK293 Gal4-LXR luciferase reporter, 24 h;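 active = mean activation of the triplicate above a set limit carried over from the primary screen, none filed active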
Target sequence (P55055 whole entry, looked up, the tested form may be a part): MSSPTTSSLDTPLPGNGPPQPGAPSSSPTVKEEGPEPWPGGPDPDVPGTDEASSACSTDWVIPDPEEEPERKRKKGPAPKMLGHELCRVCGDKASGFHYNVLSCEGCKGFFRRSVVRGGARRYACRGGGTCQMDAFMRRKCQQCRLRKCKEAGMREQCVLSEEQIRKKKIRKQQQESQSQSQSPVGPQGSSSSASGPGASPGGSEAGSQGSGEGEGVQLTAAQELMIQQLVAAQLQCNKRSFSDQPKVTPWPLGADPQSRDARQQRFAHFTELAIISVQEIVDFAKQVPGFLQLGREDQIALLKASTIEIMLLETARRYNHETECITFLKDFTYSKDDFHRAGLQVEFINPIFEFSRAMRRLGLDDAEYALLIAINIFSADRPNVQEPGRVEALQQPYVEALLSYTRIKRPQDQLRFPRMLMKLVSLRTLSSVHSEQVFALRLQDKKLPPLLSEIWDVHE
An asterisk follows results filed as active; . = not tested or not shown. In the library only some 4.1% were active in any assay of this set; here they are far more common.

SMILES	DAX1 inh-1	ssDAF-12 act	hcDAF12 agonist	DAX1 inh-2	hgDAF12 agonist	hgDAF12 conf	LXR ag 2
N/C(=N\OC(=O)c1ccc2c(c1)OCO2)c1cccc([N+](=O)[O-])c1	0	-1	3	0	3	.	.
C/C(=N\NC(=O)c1ccccc1)c1cccc(Br)c1	2	0	3	1	14*	7	0
O=C(Nc1ccc2c(c1)OCCO2)c1ccc(Cl)cc1	2	1	5	2	15*	15*	1
CC(C)(C)OC(=O)N/N=C/c1ccc(Br)cc1	4	-1	3	4.2*	21*	16*	1
CCN(CC)CCCN1C(=O)C(=O)/C(=C(/O)c2ccc(OC)cc2)C1c1ccco1 (stereo unspecified)	0	-1	1	0	14*	4	0
CCCCCCCCN1C(=O)[C@@H](CC(=O)NCc2cccc(C(F)(F)F)c2)C[C@@]2(C(=O)OC)C1=C[C@H](C(C)C)O[C@@H]2C1CC1	.	-1	-2	0	0	.	.
Cc1cc(C)n2nc(C(=O)Nc3nccs3)nc2n1	2	0	4	1	17*	12*	0
CC1=C(C(=O)N2CCCCCC2)CC(CC(=O)NC2CCCC2)C(=O)N1Cc1ccccc1 (stereo unspecified)	.	0	-2	0	-3	.	.
O=C(Nc1cccnc1)c1ccc(Oc2ccccc2)cc1	2	0	2	1	14*	15*	1
Cc1ccc2nc3n(c(=O)c2c1)-c1ccc(Cl)cc1C(=O)NC3Cc1ccccc1 (stereo unspecified)	.	-1	2	-1	0	.	.
CCOc1ccc(-c2cc(C(C)=O)c3n(c2=O)CCC3)cc1	.	-1	-1	-1	-4	.	.
COc1ccccc1C(=O)COC(=O)c1ccc(N(C)C)cc1	4.5*	0	5	3	16*	13*	1
CCC1CCC/C1=N\NC(=O)c1ccccc1Cl (stereo unspecified)	.	0	0	0	3	.	.
COc1ccc(Nc2nnc(-c3ccc4c(c3)OCO4)o2)cc1	.	1.5*	5.8*	3	22*	18*	1
COc1ccc(C(CC(=O)Nc2nccs2)n2cccc2)cc1 (stereo unspecified)	3	0.9*	3	2	16*	16*	1
Cc1ccc(NC(=O)Nc2cc(C)on2)cc1	1	-1	0	1	5	.	.
Cc1cccc(Nc2nc3ccccc3s2)c1C	1	1.3*	5	3	21*	20*	1
COC(=O)C1(C)Nc2ccccc2C(=O)N1c1ccccc1OC (stereo unspecified)	-1	0	-1	0	1	.	.
COc1ccc(S(=O)(=O)N2CCN(C(=O)C3COc4ccccc4O3)CC2)cc1 (stereo unspecified)	0	-1	-1	-1	-1	.	.
COc1cc(NC(=O)c2cc3ccccc3o2)c(OC)cc1Br	0	0	1	1	6	.	.
Clc1ccc(-n2c(SCc3cccc4ccccc34)nnc2-c2ccco2)cc1	.	-2	-4	-1	0	.	.
CCN(CC)C1CCN(C(=O)c2cc(COc3ccccc3SC)on2)C1 (stereo unspecified)	1	-2	0	0	0	.	.
COC(=O)c1ccc(-c2ccc(Cl)cc2)nc1C	2	0	5	4.3*	14*	20*	1
C[C@H]1CCCCO[C@@H](CN(C)S(=O)(=O)c2ccc(Cl)cc2)[C@@H](C)CN([C@@H](C)CO)C(=O)c2cc(NS(=O)(=O)c3ccccc3)ccc2O1	2	-1	-1	-1	-2	.	.
CCCc1cc(=O)n2nc(N3CCC(C(=O)NCc4ccco4)CC3)sc2n1	0	-1	-1	-1	-1	.	.
SMILES	DAX1 inh-1	ssDAF-12 act	hcDAF12 agonist	DAX1 inh-2	hgDAF12 agonist	hgDAF12 conf	LXR ag 2
Cc1ccc(NC(=O)c2[nH]cnc2C(=O)NN)cc1	1	-1	0	1	13*	2	0
CCCc1cc(C(=O)Nc2cc(Br)ccc2O)no1	0	-2	3	-1	15*	6	0
COc1cccc(/C=C2\CC3(OC(=O)c4ccccc4)CCCN2C3)c1 (stereo unspecified)	.	-1	2	0	-2	.	.
Cc1ccc(C(=O)OCC(=O)NCc2cccs2)c(C)c1	1	-1	-2	1	14*	6	0
C=C(C)C1CC=C(C)/C(=N/NC(=O)c2ccoc2C)C1 (stereo unspecified)	3	0	5.9*	4.3*	20*	1	0
O=C(Nc1ccc2c(c1)OCCO2)NC1CCCCC1	0	1	5	2	13*	16*	1
CN1C(=O)C(c2cn(C)c3ccccc23)(c2cn(C)c3ccccc23)c2cc(F)ccc21	.	2.4*	3	-1	14*	2	0
COc1ccc(OCC(=O)N/N=C2\CCc3ccccc32)cc1	1	0	-1	0	-2	.	.
CN(C(=O)Cn1c(=O)oc2ccccc21)C1CCCCC1	0	-2	0	1	1	.	.
COc1ccc(NC(=O)c2cc3ccccc3[nH]2)cc1	6.1*	0	2	2	17*	13*	1
CCOC(=O)[C@@]12CCCC3=C1N(CCC3)C(=O)[C@H]2CC(=O)N1CCN(C(=O)c2ccco2)CC1	.	-2	-1	0	-1	.	.
COc1ccc(OCC(=O)Nc2nc3c(s2)CCCC3)cc1	0	0	-1	1	-2	.	.
C[C@H]1[C@@H](OC(=O)Nc2ccc(C#N)cc2)CC[C@@]23CCCN2C(=O)CCC[C@@H]13	.	-2	-4	.	-2	.	.
O=C(Nc1ccn(Cc2ccccc2)n1)c1ccc2c(c1)OCO2	2	-2	0	1	16*	9	0
N#C/C(=C/c1ccc(-c2ccccc2[N+](=O)[O-])o1)C(N)=O	0	-1	0	0	1	.	.
COc1ccc(-n2c(COc3ccccc3)nnc2SCc2nc3ccccc3[nH]2)cc1	.	-1	0	1	-1	.	.
Cc1cc(N/C(=C\C(=O)c2ccccc2)c2ccccc2)ccc1Br	.	0	1	1	2	.	.
CSc1ccc(/C=N/NC(=O)c2cccc(O)c2)cc1	-1	0	4	4.1*	15*	18*	1
O=C(N/C=C/c1ccccc1)c1ccccc1	2	1	4	3	15*	16*	1
Cc1nc(NC(=O)/C=C/c2ccco2)sc1C	3	-1	1	2	13*	19*	1
CCN1CCN(C(=O)c2ccc3c(Cl)c4c(nc3c2)CCCC4)CC1	0	0	0	1	4	.	.
c1ccc(-c2cn3nc(-c4ccccc4)cnc3n2)cc1	4	-1	2	3	17*	8	0
CN1C(=O)/C(=C/C=C2\SCCN2C)N(C)C1=S	1	0	2	2	14*	15*	1
COc1ccc(C(C)(NC(C)=O)c2nc(-c3cccc(NC(C)=O)c3)cs2)cc1 (stereo unspecified)	.	-1	1	-1	0	.	.
CCCCCCn1c(-c2ccc(Cl)cc2Cl)csc1=Nc1ccccc1	.	0	0	0	2	.	.
CC(C)c1ccc(/C=N/NC(=O)c2cccc(Cl)c2)cc1	1	0	3	3	15*	24*	1
